# From PubChem BioAssay
# The source made the active and inactive calls. Unless noted, how the calls were made is not given here.
# Tests used:
# [1] = resazurin metabolic signal in HepG2 cells – cell-based, resazurin fluorescence, 24 h, PK04 Diversity Set, profiling panel (AID 1172); conditions: HepG2 viability, higher = more signal
# [2] = budding yeast growth changes without added modifier – OD600, strain BY4716, 24 h, basal condition, primary screen (AID 1173); conditions: S. cerevisiae BY4716 growth, OD600, 24 h; higher = more signal, called active from +8 up or from −8 down
# [3] = viability profiling in MM1S myeloma cells – cell-based, resazurin fluorescence, basal, 24 h, PK04 Diversity Set, profiling panel (AID 1174); conditions: higher = more signal, called active from +8 up or from −8 down;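 further: MM1S multiple myeloma cell line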
# [4] = molecular target: Dihydroorotate dehydrogenase (quinone), mitochondrial (Plasmodium falciparum (isolate 3D7)) (UniProt Q08210); test: inhibition of P. falciparum DHODH – biochemical, C-terminal His tag, absorbance 600 nm, primary screen (AID 1175); conditions: PfDHODH enzyme, DCIP absorbance 600 nm; higher = more signal, called active from +8 up or from −8 down;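 further: recombinant parasite enzyme with a five histidine tag at its C terminus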
# [5] = inhibition of PAO1 biofilm formation – strain PAO1, LB-PBS medium, absorbance 600 nm, primary screen (AID 1176); conditions: P. aeruginosa PAO1 growth/biofilm, A600, 12 h; higher = more signal
# [6] = growth modulation of vineyard yeast isolate – strain RM11-1a, OD600, basal, 24 h, primary screen (AID 1177);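 further: cultures grown under basal conditions with no added stressor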; conditions: S. cerevisiae RM11-1a growth, OD600, 24 h; higher = more signal, called active from +8 up or from −8 down
# [7] = growth of efflux-deficient E. coli DRC39 – strain DRC39, OD650, 24 h, E. coli filamentation inducers, primary screen (AID 1178);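 further: growth measured as culture turbidity by optical density at 650 nm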; conditions: E. coli DRC39 acrAB, higher = more signal, called active from +8 up or from −8 down
# [8] = growth of efflux-deficient E. coli DRC39 – strain DRC39, OD650, 48 h, E. coli filamentation inducers, primary screen (AID 1179);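 further: screen aims at cell division blockers that make cells filament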; conditions: E. coli DRC39 delta-acrAB growth, higher = more signal, called active from +8 up or from −8 down
# [9] = viability profiling in RPMI8226 myeloma cells – cell-based, resazurin fluorescence, basal, 24 h, PK04 Diversity Set, profiling panel (AID 1180); conditions: higher = more signal;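 further: RPMI8826 multiple myeloma cell line at 5000 cells per well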
# [10] = molecular target: E3 ubiquitin-protein ligase XIAP (Homo sapiens) (UniProt P98170); test: small molecules binding XIAP protein – biophysical, small-molecule microarray, fluorescence 635 nm, primary screen (AID 1181); conditions: higher = more signal;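 further: score merges 667 nm emission and signal to noise over triplicate slides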
# [11] = tested on: XIP peptide (Xip251-270) binding; test: XIP fragment 251-270 binding compounds – biochemical, small-molecule microarray, fluorescence 635/667 nm, 0.1 µg/mL protein, primary screen (AID 1182); conditions: fluorescent protein binding, 635 nm, higher = more signal, called active from +8 up or from −8 down
# XIP peptide (Xip251-270) = test: compounds binding XIP fragment 251-270 – biochemical, small-molecule microarray, fluorescence 635/667 nm, 0.5 µg/mL protein, primary screen (AID 1183); conditions: fluorescence 635 nm, higher = more signal
# [12] = blood-stage malaria parasite viability loss – strain 3D7, DAPI fluorescence, 100 nL, primary screen (AID 1184);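 further: parasites grown inside human red blood cells in medium with human serum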; conditions: P. falciparum 3D7 growth, 3 d, higher = more signal
# [13] = molecular target: Homeobox protein Hox-A13 (Mus musculus) (UniProt Q62424); test: disruptors of Hoxa13 oligonucleotide interaction – biochemical, fluorescence polarization, labeled oligonucleotide, primary screen (AID 1185); conditions: Hoxa13:DNA binding, 15 min, higher = more signal, called active from +8 up or from −8 down
# [14] = blockers of DNA damage checkpoint Chk1 activation – imaging, HeLa, hydroxyurea, phospho-Chk1 antibody, percent positive cells, primary screen (AID 1186); conditions: hydroxyurea-induced phospho-Chk1 immunofluorescence imaging, higher = more signal
# [15] = blockers of DNA damage checkpoint Chk1 activation – imaging, HeLa, hydroxyurea, phospho-Chk1 nuclear intensity, primary screen (AID 1187); conditions: hydroxyurea-induced phospho-Chk1 immunofluorescence imaging, higher = more signal
# Chain of Homeobox protein Hox-A13 (Mus musculus) (Q62424 whole entry, looked up): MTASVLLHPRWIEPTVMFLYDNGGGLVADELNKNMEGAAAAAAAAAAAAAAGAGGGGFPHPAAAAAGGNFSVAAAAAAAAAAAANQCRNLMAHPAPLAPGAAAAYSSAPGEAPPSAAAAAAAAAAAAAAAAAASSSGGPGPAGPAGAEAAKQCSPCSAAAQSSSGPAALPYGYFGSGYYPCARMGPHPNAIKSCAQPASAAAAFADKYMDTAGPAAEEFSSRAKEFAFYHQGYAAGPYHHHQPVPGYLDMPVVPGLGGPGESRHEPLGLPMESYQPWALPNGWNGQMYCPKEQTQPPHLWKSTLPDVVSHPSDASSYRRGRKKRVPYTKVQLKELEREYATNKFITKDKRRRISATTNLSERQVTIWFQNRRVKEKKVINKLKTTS
# Chain of E3 ubiquitin-protein ligase XIAP (Homo sapiens) (P98170 whole entry, looked up, the tested form may be a part): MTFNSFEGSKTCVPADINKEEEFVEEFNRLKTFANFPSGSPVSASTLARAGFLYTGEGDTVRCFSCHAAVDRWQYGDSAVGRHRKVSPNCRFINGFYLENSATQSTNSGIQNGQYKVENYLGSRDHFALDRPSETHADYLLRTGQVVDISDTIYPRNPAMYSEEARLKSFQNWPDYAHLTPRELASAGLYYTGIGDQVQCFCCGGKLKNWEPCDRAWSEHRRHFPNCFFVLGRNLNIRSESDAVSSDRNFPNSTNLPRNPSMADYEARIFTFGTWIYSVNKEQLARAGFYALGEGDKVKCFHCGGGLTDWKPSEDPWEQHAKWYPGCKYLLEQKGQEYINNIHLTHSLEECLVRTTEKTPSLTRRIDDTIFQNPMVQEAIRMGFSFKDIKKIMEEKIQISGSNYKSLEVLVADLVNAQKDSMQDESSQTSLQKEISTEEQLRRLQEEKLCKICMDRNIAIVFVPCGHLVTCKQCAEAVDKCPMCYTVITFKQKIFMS
# Chain of Dihydroorotate dehydrogenase (quinone), mitochondrial (Plasmodium falciparum (isolate 3D7)) (Q08210 whole entry, looked up): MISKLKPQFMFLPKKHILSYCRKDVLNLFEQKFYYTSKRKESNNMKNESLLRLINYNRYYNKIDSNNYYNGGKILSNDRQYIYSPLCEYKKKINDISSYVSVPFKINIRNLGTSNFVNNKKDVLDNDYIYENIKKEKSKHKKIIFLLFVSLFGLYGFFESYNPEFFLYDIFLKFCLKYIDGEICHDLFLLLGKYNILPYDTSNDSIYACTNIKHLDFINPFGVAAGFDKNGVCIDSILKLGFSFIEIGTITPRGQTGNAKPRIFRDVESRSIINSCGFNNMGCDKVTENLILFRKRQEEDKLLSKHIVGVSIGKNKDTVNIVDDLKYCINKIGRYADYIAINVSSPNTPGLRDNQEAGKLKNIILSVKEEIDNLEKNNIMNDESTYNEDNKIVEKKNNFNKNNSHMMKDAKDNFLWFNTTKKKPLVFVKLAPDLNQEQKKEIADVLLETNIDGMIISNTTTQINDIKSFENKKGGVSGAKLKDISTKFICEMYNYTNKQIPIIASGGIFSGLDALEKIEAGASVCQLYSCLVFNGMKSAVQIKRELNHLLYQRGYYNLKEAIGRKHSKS
Compound,z-score [1],z-score [2],z-score [3],composite z-score [4],z-score [5],z-score [6],z-score [7],z-score [8],z-score [9],composite z-score [10],composite z-score [11],composite z-score (XIP peptide (Xip251-270)),z-score [12],z-score [13],z-score [14],z-score [15]
CC(C)[Si](C#CCCCC#N)(O[C@H](c1ccccc1)c1cn(Cc2cccc(Cl)c2)nn1)C(C)C,0.36,-0.718 (inactive),0.109 (inactive),0.369 (inactive),1.25 (inactive),-0.358 (inactive),-0.0251 (inactive),-0.203 (inactive),-0.701,0.149,-0.186 (inactive),0.605,-1.06,-0.527 (inactive),-0.628 (inactive),-0.968 (inactive)
CC(C)C(=C=CC[C@H](O)c1ccc(CO)o1)CCO,-0.0202,-1.56 (inactive),-0.159 (inactive),-2.12 (inactive),0.0356 (inactive),-0.132 (inactive),-0.706 (inactive),-0.741 (inactive),0.152,0.102,0.352 (inactive),0.792,1.27,-4.02 (inactive),-0.301 (inactive),-0.0779 (inactive)
O=C1C2C=CC(C(O)c3cc(C(F)(F)F)cc(C(F)(F)F)c3)N(Nc3ccccc3)C2C(=O)N1c1ccccc1 (centres undefined),-0.621,-3.15 (inactive),-1.87 (inactive),0.399 (inactive),1.41 (inactive),0.596 (inactive),-0.921 (inactive),-0.284 (inactive),-2.49,0.0191,0.926 (inactive),0.197,0.0018,-2.82 (inactive),0.0811 (inactive),-0.017 (inactive)
COC(=O)c1c2oc(c1C(=O)OC)C(=O)NC1(CCCCC1)c1cn(nn1)C[C@H](Cc1ccccc1)NC(=O)N[C@H](CO)CC2,1.68,-0.861 (inactive),0.911 (inactive),-0.805 (inactive),0.383 (inactive),-0.0499 (inactive),1.09 (inactive),1.66 (inactive),0.456,-0.118,0.064 (inactive),-0.271,0.196,-4.41 (inactive),-0.0736 (inactive),-0.183 (inactive)
COc1ccc([Si](C)(C)[C@@H]2[C@@H](CC(=O)N3CCC[C@H]3CO)O[C@]3(C(=O)N(Cc4cccc(I)c4)c4ccccc43)[C@H]2C)cc1,-2.43,-0.91 (inactive),-3.49 (inactive),0.447 (inactive),0.483 (inactive),1.07 (inactive),-1 (inactive),-1.05 (inactive),-4.92,0.189,0.302 (inactive),0.572,-2.28,-3.72 (inactive),-0.198 (inactive),-0.353 (inactive)
COC(=O)[C@@]1(Cc2ccc(OC)cc2)[C@H]2c3cc(C(=O)N4CCCC4)n(CCSCCO)c3C[C@H]2CN1C(=O)c1ccccc1,0.353,1.6 (inactive),0.129 (inactive),-0.0408 (inactive),0.923 (inactive),1.47 (inactive),-1.18 (inactive),-0.739 (inactive),-1.3,0.187,0.0308 (inactive),0.826,-1.44,-5.24 (inactive),1.35 (inactive),1.04 (inactive)
COc1cc2c(cc1O)C=[N+](Cc1cc3c(cc1Br)OCO3)CC2,-0.532,0.384 (inactive),-1.29 (inactive),0.707 (inactive),0.0898 (inactive),0.593 (inactive),-0.31 (inactive),-0.3 (inactive),-0.566,-0.252,-0.105 (inactive),1.1,-1.88,-3.19 (inactive),-0.126 (inactive),-0.203 (inactive)
O=C1C2C=CC(C(O)c3ccc4c(c3)OCO4)N(Nc3ccc([N+](=O)[O-])cc3)C2C(=O)N1c1ccccc1 (centres undefined),-0.415,-0.13 (inactive),-0.104 (inactive),-1.46 (inactive),0.0641 (inactive),-0.729 (inactive),-1.15 (inactive),-0.411 (inactive),-0.56,0.191,-0.164 (inactive),0.473,-0.54,-4.87 (inactive),0.0611 (inactive),-0.825 (inactive)
COc1ccc(C#Cc2ccc3c(c2)[C@]2(C(=O)N3)[C@H](c3ccc(O)cc3)N3[C@H](c4ccccc4)[C@H](c4ccccc4)OC(=O)[C@H]3[C@@H]2C(=O)N2CCc3cc(OC)c(OC)cc3C2)cc1,0.449,1.14 (inactive),-0.309 (inactive),-0.103 (inactive),1.37 (inactive),0.816 (inactive),-0.101 (inactive),0.304 (inactive),-0.333,-0.0582,0.409 (inactive),0.465,-2,-1.17 (inactive),-0.0377 (inactive),-0.187 (inactive)
